# In all, about 310,000 compounds went through this assay and about 14,000 (4.5%) showed an effect of 50% or more. The effect is printed as a negative number. The sample as a whole holds a higher share of strong results than the screen did.
# Target: human ether-à-go-go-related gene (hERG) potassium channel (human, UniProt Q12809)
# Experiment: primary screen, population patch clamp on CHO cells stably expressing hERG; higher = less effect of the substance
# 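Also: peak tail current of the secondary pulse compared with the same well before compound.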
# Sequence of human ether-à-go-go-related gene (hERG) potassium channel (Q12809 whole entry, looked up): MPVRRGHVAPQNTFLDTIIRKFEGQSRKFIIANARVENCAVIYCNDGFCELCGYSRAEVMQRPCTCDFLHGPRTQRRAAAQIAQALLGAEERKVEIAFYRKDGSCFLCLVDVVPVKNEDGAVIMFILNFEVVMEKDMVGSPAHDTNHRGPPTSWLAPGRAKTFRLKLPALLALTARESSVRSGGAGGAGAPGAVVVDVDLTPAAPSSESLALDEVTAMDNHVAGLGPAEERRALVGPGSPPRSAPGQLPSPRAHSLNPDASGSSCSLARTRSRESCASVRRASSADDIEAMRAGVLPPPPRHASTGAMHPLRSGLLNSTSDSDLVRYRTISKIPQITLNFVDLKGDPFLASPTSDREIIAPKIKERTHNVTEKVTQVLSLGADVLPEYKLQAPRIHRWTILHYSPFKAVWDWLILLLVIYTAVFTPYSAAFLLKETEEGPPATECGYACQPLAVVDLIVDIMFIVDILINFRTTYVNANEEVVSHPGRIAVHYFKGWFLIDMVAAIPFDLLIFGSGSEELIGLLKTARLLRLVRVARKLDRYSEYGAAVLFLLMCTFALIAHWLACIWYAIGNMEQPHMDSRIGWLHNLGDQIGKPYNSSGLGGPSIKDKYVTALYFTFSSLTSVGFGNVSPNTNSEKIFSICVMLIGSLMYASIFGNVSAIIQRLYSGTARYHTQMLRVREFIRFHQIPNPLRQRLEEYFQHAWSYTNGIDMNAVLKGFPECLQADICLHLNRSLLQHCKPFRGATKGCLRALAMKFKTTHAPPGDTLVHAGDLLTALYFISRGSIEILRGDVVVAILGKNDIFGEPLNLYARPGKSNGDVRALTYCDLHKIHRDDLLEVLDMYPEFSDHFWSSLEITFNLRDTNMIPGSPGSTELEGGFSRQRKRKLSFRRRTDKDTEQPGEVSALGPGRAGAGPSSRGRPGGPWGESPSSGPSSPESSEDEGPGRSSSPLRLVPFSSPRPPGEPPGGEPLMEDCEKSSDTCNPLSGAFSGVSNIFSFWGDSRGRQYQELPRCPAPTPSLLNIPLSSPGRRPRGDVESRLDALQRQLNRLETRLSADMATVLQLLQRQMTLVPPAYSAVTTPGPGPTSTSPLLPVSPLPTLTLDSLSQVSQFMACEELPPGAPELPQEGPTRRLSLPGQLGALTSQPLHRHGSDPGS
row,Structure (SMILES),"hERG current change (%, negative = inhibition) at 10uM [%]"
1,Cc1ccccc1N1CCN(c2ncnc3scc(-c4cccs4)c23)CC1,-1.45
2,CC(=O)c1ccc(S(=O)(=O)N2CCCC(N(C)CCc3ccccc3)C2)cc1 (stereo not drawn),-81.2
3,Cc1cccc(CN2C(=O)/C(=C\c3ccc(C(=O)NCCCN4CCN(C)CC4)cc3)Oc3ccccc32)c1,-4.13
4,O=C(C1CCC1)N(CCc1ccccc1)Cc1nc2ccccc2c(=O)[nH]1,-4.04
5,CCn1c(COc2cccc(C)c2)nnc1SCC(=O)Nc1cccc(C(=O)OC)c1,-2.45
6,O=[N+]([O-])c1ccc(-c2ccc(/C=N/O)o2)cc1,8.69
7,CC(=O)Nc1ccc(NC(=O)COc2ccc3c(c2)CCC3)cc1,24.5
8,CN1C(C(=O)NCc2ccccc2)CC2Cn3c(nc4cc5ccccc5cc43)C21 (stereo not drawn),-67.9
9,O=C(c1cn(-c2ccccc2)nc1-c1ccccc1)N1CCOCC1,-4.6
10,NC(=O)CC(NC(=O)c1ccc(Br)cc1)c1ccc(N2CCN(c3ccc(F)cc3)CC2)c([N+](=O)[O-])c1 (stereo not drawn),6.16
11,O=C(Cc1cccs1)Nc1ccc(S(=O)(=O)N2CCCC2)cc1,10.6
12,CCN1CCCC1CN(Cc1cc2c(C)cc(C)cc2[nH]c1=O)C(=O)NC1CCCCC1 (stereo not drawn),-76
13,O=C(c1ccco1)N1CCN(C(=O)C2CC(c3ccccc3F)=NO2)CC1 (stereo not drawn),-18.3
14,COc1ccc(-c2c3c(=O)n(C)c(=O)n(C)c3cn2-c2ccccc2O)cc1,-9.54
15,COc1ccc(C(=O)N(Cc2ccco2)Cc2cccs2)c(O)c1,-6.63
16,COc1ccc(CNC(=O)CN2CCN(c3cccc(C)c3C)CC2)cc1,-8.46
17,CC(C)Cn1c(N)c(C(=O)COC(=O)C2=COCCO2)c(=O)n(C)c1=O,14.1
18,Clc1ccccc1CN1CCC(Cc2ccccc2)CC1,-12.1
19,CNC(=O)c1cc(OCC(F)(F)F)ccc1OCC(F)(F)F,-4.26
20,CCOc1ccc(CCNC(=O)c2cccc(C#N)c2)cc1OCC,-6.55
21,O=C(NCc1ccc(F)cc1)c1ccc2c(=O)n3c(nc2c1)CCCCC3,-36.7

row,Structure (SMILES),"hERG current change (%, negative = inhibition) at 10uM [%]"
1,Cc1cccnc1NC(=O)c1cccc(S(=O)(=O)NCc2ccccc2)c1,-14.9
2,CCn1c(/C=C/Nc2ccccc2)[n+](CC)c2ccc(Cl)cc21.[I-],-78.6
3,CCOC(=O)CC(NS(=O)(=O)c1ccc2[nH]cc(C(=O)O)c(=O)c2c1)c1ccc(OCC)c(OC)c1 (stereo not drawn),-1.02
4,COc1ccc2nc(C)cc(Nc3ccc(N4CCOCC4)cc3)c2c1.Cl,-60.9
5,N#Cc1ccc(CN2CCN(C(=O)c3cn(Cc4ccccc4)nc3-c3cccnc3)CC2)cc1,-72.9
6,CC(CNc1ccc([N+](=O)[O-])cc1)NC(=O)c1ccccc1Br (stereo not drawn),-50.6
7,c1ccc(C2(c3ccccc3)OCC(Cn3cncn3)O2)cc1 (stereo not drawn),-0.819
8,Cc1cc(=O)oc2cc(OCc3cc4c(cc3Cl)OCO4)ccc12,8.74
9,Cc1ccc(SCc2nc(-c3ccccc3)no2)cc1,2.3
10,O=[N+]([O-])c1cccc(Cl)c1NCCNS(=O)(=O)c1ccccc1,-15.2
11,CC(C)(CN1CCN(Cc2ccccc2)CC1)NS(=O)(=O)c1ccc(Cl)cc1,-74.7
12,CC(C)=NN/C(N)=N/C(=S)Nc1ccc(C)cc1,-3.24
13,C=CCOC(=O)C1=C(C)NC(SCC(=O)N(CC)CC)=C(C#N)C1c1ccco1 (stereo not drawn),-51.3
14,COc1ccc(-c2csc(NC(=O)c3cccc(N4C(=O)CCC4=O)c3)n2)cc1OC,-1.68
15,COc1ccc(NS(=O)(=O)c2cccc(C(=O)NCC3(N4CCOCC4)CCCCC3)c2)cc1,-36.7
16,O=C1OCCC1Sc1nc2ccccc2c(=O)n1Cc1ccc(F)cc1 (stereo not drawn),-75.5
17,CSCC(C)N1CCC(N2CCC(C(=O)NCc3ccccn3)CC2)CC1 (stereo not drawn),-9.59
18,Cc1cc(C)n2nc(CCc3ccccc3)nc2n1,-12.8
19,COCCCn1c(SCC(=O)Nc2ccccc2)nnc1-c1ccncc1,-6.82
20,COCCCNC(=O)c1ccc2c(c1)ncn2-c1ccccc1OC,-1.73
21,CCCC(C)C1(CC)C(=O)NC(=O)N=C1N (stereo not drawn),-76.5

row,Structure (SMILES),"hERG current change (%, negative = inhibition) at 10uM [%]"
1,O=C(Cc1cn(Cc2cccc(Cl)c2)c2ccccc12)N1CCCCCC1,-4.89
2,Cn1c(=O)cc(OCCCC(=O)N2CCN(c3ccccc3)CC2)c2ccccc21,-47.3
3,Cc1c(CCN)ccc2c1[nH]c1ccccc12,0.0766
4,Cc1ccc(C(=O)NCCN2C3=NC[C@H](C)N3C[C@H]2Cc2ccc(O)cc2)cc1Br,-8.85
5,CC1CCN(c2cc(N3CCC(C)CC3)c([N+](=O)[O-])cc2/C=C(\C#N)c2nn(-c3ccccc3)c(N)c2C#N)CC1,-10.2
6,Cc1cccc(NS(=O)(=O)c2ccc3c(c2)NC(=O)CO3)c1C,3.88
7,Nc1ccc2nc(SCC(=O)N3CCOCC3)sc2c1,17
8,Cc1nnc(SCC(=O)NC2CCCCC2)s1,10.7
9,C=CCn1c(SCC(=O)N2CC(=O)Nc3ccccc32)nc2scc(-c3ccccc3)c2c1=O,-1.72
10,Cc1cc(Cl)ccc1NC(=S)N1CCN(Cc2ccc3c(c2)OCO3)CC1,4.84
11,c1ccc(C2c3[nH]c4ccccc4c3CCN2Cc2cccn2-c2cccnc2)nc1 (stereo not drawn),-23.7
12,CCCOc1ccc(N2C(=O)CC(NCc3ccncc3)C2=O)cc1 (stereo not drawn),-11.6
13,COc1ccc(/C=C(/NC(=O)c2ccccc2)C(=O)N2CCCCC2)cc1,-1.39
14,CN(Cc1ccccc1N1CCCC1)C(=O)c1cc2cc(Cl)ccc2o1,-13.4
15,CCC(CC)C(=O)NCCc1cc2c(C)ccc(C)c2[nH]c1=O,2.39
16,COc1ccc(NC(=S)N2CCN(c3ccc([N+](=O)[O-])cc3)CC2)cc1OC,-77.3
17,COC(=O)C1C(O)=C(C=Nc2cccc3ccccc23)C(=O)CC1(C)C (stereo not drawn),-2.34
18,COc1ccc(NC(=O)C2CCCN2S(=O)(=O)c2cccs2)c([N+](=O)[O-])c1 (stereo not drawn),-68.3
19,FC(F)Oc1ccc(NC(=S)NCC2COc3ccccc3O2)cc1 (stereo not drawn),-5.83
20,CCc1ccccc1NC(=S)N(CCCN1CCN(C)CC1)Cc1cccs1,-46
21,Cc1cccc(N(Cc2ccccc2)C(=O)CSC(C)C(=O)Nc2cc(C)on2)c1 (stereo not drawn),-53

row,Structure (SMILES),"hERG current change (%, negative = inhibition) at 10uM [%]"
1,O=C(Nc1ccccc1)N1CCC(O)(c2cccc(C(F)(F)F)c2)CC1,-6.72
2,CS(=O)(=O)c1ccc(S(=O)(=O)N2CCC(CO)(CCCc3ccccc3)CC2)cc1,-41.4
3,Cn1c(SCc2ccc([N+](=O)[O-])cc2)nnc1-c1cccnc1,-18
4,CC(C)CCN1CCN(Cc2cccc3nonc23)CC1CCO (stereo not drawn),-16.7
5,O=C(CN1CCCCCC1)Nc1cccc(NC(=O)CN2CCCCCC2)c1,13
6,CN(CC(=O)Nc1ccccc1Cl)C(=O)COC(=O)c1ccc(C(F)(F)F)cc1,-9.53
7,CCN(CCNC(=O)C1CCCN(Cc2nc(-c3ccc(OC)cc3)oc2C)C1)c1ccccc1 (stereo not drawn),-28.1
8,CC1=NN(C(=O)c2ccc(Cn3ccc([N+](=O)[O-])n3)cc2)C(O)(C(F)(F)F)C1 (stereo not drawn),-8.73
9,N=c1c(C(=O)NCc2ccc(F)cc2)cc2c(=O)n3ccccc3nc2n1Cc1ccco1,-77.8
10,CCOC(=O)C1(Cc2ccccc2)CCCN(C(=O)c2cnn(CC)c2)C1 (stereo not drawn),10.1
11,COc1ccccc1N1CCN(C(=O)CCNS(=O)(=O)c2ccc(Br)s2)CC1,-31.3
12,C=CCn1c(SCc2ccccc2)nnc1-c1cccnc1,-20.5
13,CCN1CCN(CCCNC(=O)c2ccccc2NC(=O)C2=C(C)OCCS2)CC1,1.11
14,Cc1nnc2ccc(-c3ccc(NC(=O)c4ccc(Cl)nc4)cc3)nn12,-15
15,O=C(O)CCc1cccnc1,7.55
16,COc1ccc(-c2cn(Cc3ccc([N+](=O)[O-])cc3)nn2)cc1,-9.43
17,CCN(CCCNC(=O)C1CCC(=O)N1Cc1ccccc1Cl)c1cccc(C)c1 (stereo not drawn),-64.5
18,CCC(Sc1nc2ccncc2[nH]1)C(=O)Nc1cc(Cl)ccc1C (stereo not drawn),-44.3
19,O=C(c1ccc(F)c(F)c1)N1CCCc2ccccc21,0.0993
20,CCN1CCN(CC(=O)c2c[nH]c3ccc(C)cc23)CC1,-4.16
21,N=c1oc2ccccc2cc1C(=O)Nc1ccc(F)cc1,16.5

# From article PMC4336329 (PLoS ONE, 2015)
